Results published in PubChem BioAssay AID686978 (National Center for Advancing Translational Sciences (NCATS), 2013).
In all, about 420,000 compounds went through this assay and about 64,000 (15%) were called active. Not shown: some 27% with an inconclusive outcome. Only a sample is shown. Unmarked numbers belong to inactive results. The call rests on the fitted dose curve; in most records, active means well fitted inhibition curve with a large enough effect; inconclusive means small, poorly fitted or top-dose-only effect; inactive means flat fitted curve, though single readings scatter.

experiment: qHTS for Inhibitors of human tyrosyl-DNA phosphodiesterase 1 (TDP1): qHTS in cells in absence of CPT; settings: DT40 Tdp1-/- hTDP1 cells, no CPT, ATP luminescence, 48 h; activity change, negative = growth inhibition: at 46.2 µM (top of the series); further: nearly all actives have a fitted effect of over 55% in size
Method in brief: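 Chicken DT40 Tdp1-/- cells stably complemented with human TDP1 were seeded at 400 cells/well with DMSO in place of 20 nM camptothecin. After compound pinning, cells grew at least 48 hr at 37 °C; viability read by CellTiter-Glo luminescence.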
On the % scale 0 is the no-effect control and ±100 the full control effect; potency means the concentration at half of the fitted maximal effect.

SMILES | activity change, negative = growth inhibition | Potency
Cc1nc(COc2cccc(Cl)c2)sc1C(=O)/C=C/N(C)C | -10.1% | 
CSc1cccc(NC(=S)N(Cc2ccccc2)Cc2ccccn2)c1 |  | 20.6 µM (active)
COc1ccc(CC(=O)OC(C)C(=O)Nc2ccc(S(N)(=O)=O)cc2)cc1 (stereo not drawn) | -14.9% | 
Cc1ccc(-c2noc(-c3nnn(-c4cccc(C(F)(F)F)c4)c3N)n2)cc1 | 4.08% | 
COc1ccc(C(CNC(=O)COc2ccc([N+](=O)[O-])cc2)N2CCCCC2)cc1 (stereo not drawn) | -1.85% | 
CCc1ccc(N2CC(O)=C(c3nc4ccccc4c(=O)[nH]3)C2=N)cc1 |  | 14.6 µM (active)
CCc1cccc(NC(=O)c2cc(-c3ccccc3)n[nH]2)c1 | -13.6% | 
Cn1c(=O)n(C)c2cc(C(=O)Nc3ccc(Br)cc3)ccc21 | -23% | 
Cc1c(CNC2CCCCC2)c(C(=O)O)c(C)n1Cc1cccc(Cl)c1 | -25.1% | 
CN1/C(=C\C(=O)c2cccnc2Cl)C(C)(C)c2ccccc21 |  | 16.4 µM (active)
COC(=O)c1[nH]c2cccc(C)c2c1NC(=O)CN1CCCc2ccccc21 |  | 20.6 µM (active)
Cc1nn(C)c(C)c1CN(C(=O)CCc1nnc(Cc2c[nH]c3ccccc23)o1)C(C)C |  | 16.4 µM (active)
CCOc1ccc(S(=O)(=O)NCCC(=O)NCC2CCCO2)cc1 (stereo not drawn) |  | inactive
CCCn1nnnc1NCc1ccc(CC)cc1 | -10.5% | 
Cc1cc(Nc2cccc(F)c2)n2ncnc2n1 | -1.84% | 
CC(C)=CCN1CCN(Cc2ccc(Oc3ncccn3)cc2)CC1CCO (stereo not drawn) | -1.59% | 
O=C(CSc1nnc(-c2ccncc2)o1)Nc1cccc(Cl)c1 | -5.19% | 
Cc1cc(C(=O)N2CCC(C(=O)O)CC2)c(C(F)(F)F)o1 | 5.7% | 
CC(C)(C)n1nnnc1C(c1ccc2ncccc2c1)N1CCSCC1 (stereo not drawn) | -4.42% | 
COc1cccc(COC(=O)C2CCN(S(=O)(=O)c3ccc(Cl)cc3)CC2)c1OC | -25.1% | 
COc1ccc(CC(NC(C)=O)C(=O)NC2CCN(C(=O)c3ccc(Cl)cc3)CC2)cc1 (stereo not drawn) | -5.27% | 
CCOc1ccc(NC(=O)Cn2c(C)ccc(C#N)c2=O)cc1 | 0.582% | 
Cc1ccccc1CNC(=O)CCC(=O)N1Cc2ccccc2Oc2ncccc21 | -21.1% | 
Cc1ccc(-c2nnc(SCc3ccccc3C)o2)cc1 | -26.2% | 
CCCCNc1nc2c(c(=O)n(C)c(=O)n2C)n1Cc1cccc(OC)c1 |  | 1.84 µM (active)
O=C(Cc1ccc(Cl)cc1)c1ccccc1 | -15.1% | 
CCC1C(=O)NCCN1C(=O)c1ccc2nc(Cc3ccc(OC)cc3)oc2c1 (stereo not drawn) | 10.5% | 

SMILES | activity change, negative = growth inhibition | Potency
COC(=O)c1cc(C(=O)CSc2nc(C)cc(C)n2)ccc1O | -0.488% | 
CC1OC(OCC2OC(Oc3c(-c4ccc(O)c(O)c4)oc4cc(O)cc(O)c4c3=O)C(O)C(O)C2O)[C@@H](O)C(O)C1O (stereo partly drawn) | 14.4% | 
N#CCc1c(C#N)c(N)nc(N2CCCC2)c1C#N | -12.4% | 
CO[C@H]1[C@@H](O)[C@H](N)[C@@H](O[C@H]2O[C@H]([C@H](C)N)CC[C@H]2N)[C@H](O)[C@@H]1N(C)C(=O)CN | -9.26% | 
Cc1c(C(=O)c2cccc([N+](=O)[O-])c2)c2ccccn2c1CCC#N | -25.6% | 
Cc1cc2cc(CNC(=O)c3ccc(S(=O)(=O)N4CCOCC4)cc3)ccc2[nH]1 | -11.8% | 
CCOc1ccc(N2CC(C(=O)NCCN3C(=O)S/C(=C\c4cccnc4)C3=O)CC2=O)cc1 (stereo not drawn) | -19.7% | 
COc1cc(OC)cc(-c2c(C#Cc3ccsc3)c3cc(-c4ccc(SC)cc4)ccc3n2C)c1 | -1.65% | 
FC(F)(F)c1nc(-c2ccccc2)ncc1-c1nnnn1-c1ccccc1 |  | 16.4 µM (active)
CCn1c(CN2C(=O)CSc3ccccc32)n[nH]c1=S | -8.13% | 
Cc1cc(N/N=C/c2ccccc2F)c2ccccc2n1 | -12.4% | 
C#CCOc1ccccc1/C=C1/C(=O)ON=C1C |  | 14.6 µM (active)
O=C(c1cccc([N+](=O)[O-])c1)N1CCN(Cc2ccccc2)CC1 | 6.66% | 
CCc1nc2ccc(C(=O)Nc3ccc(OC)c(OC)c3)cn2c1N(C)C(=O)c1cccc(OC)c1 | -12.6% | 
COc1ccc(-n2c(SCC(=O)Nc3ccc(Cl)c(C)c3)nc3n[nH]c(C)c3c2=N)cc1 |  | 9.2 µM (active)
O=C(Nc1ccn(Cc2ccc(F)cc2)n1)c1ccncc1 |  | 11.6 µM (active)
Cc1nc(N)c(Br)c(C)c1Br |  | inactive
O=C(CNC(=O)c1ccc(Br)o1)Nc1ccccc1 | 22.8% | 
CCOc1ccc(S(=O)(=O)NCCSc2ccccc2)cc1 | 2.24% | 
Cc1nc(-c2ccc(F)cc2)c(CC(=O)Nc2cccc(S(=O)(=O)N3CCOCC3)c2)s1 | -23.6% | 
CC(=O)N1c2ccccc2CC1C(=O)N1CCN(c2ccc(F)cc2)CC1 (stereo not drawn) | -10.2% | 
CC(=O)Nc1ccc(OCCC[n+]2cccc(C(=O)[O-])c2)cc1 | -4.3% | 
CC(NC(=O)C1CCC(CNc2c(N3CCOCC3)c(=O)c2=O)CC1)c1ccccc1 (stereo not drawn) | -4.93% | 
Cc1noc(C)c1S(=O)(=O)N(C)C[C@H]1Oc2c(NC(=O)Nc3ccc4c(c3)OCO4)cccc2C(=O)N([C@H](C)CO)C[C@@H]1C | -22% | 
COc1ccc(C(=O)OCC(=O)NCC2CCCCC2)cc1S(=O)(=O)N1CCCc2ccccc21 | -23.6% | 
OC(c1ccccc1)c1nccn1Cc1ccccc1 (stereo not drawn) | 2.98% | 
